Measured values as given in the OligoGym collection.

The sequences below were run against GHR (assay: pooled miR-30 sensor sort-seq; sequence = guide strand). Conditions: shRNA.
Also: reference of the scale not given here.

Sequence	sensor-assay potency score (higher = more potent)
TTCATCAACAGAGAAACACTTT	0.81
TAATCTTTGGAACTGGAACTGG	-0.523
TATGAATGGAGGTATAGTCTGG	0.0222
TTAGCTTGATACAATAAGGTAT	0.218
TTTCTGAATATCTGCATTGCGT	-0.999
TAGCTCAATAAATTCAACCCAA	-0.0787
TCATACTCCAGAACCATCCATC	-0.368
TGAACTTGGATTGCTTAGCTGA	0.127
TTCTGGTATAGAACAGCTGTAT	-1.1
TTAGAAGTCTGTCTGTGTCTGA	0.716
TAGAAGTCTGTCTGTGTCTGAT	-0.00194

These sequences were tested against GHSR in the same assay as above. Conditions: shRNA.

Sequence	sensor-assay potency score (higher = more potent)
TTTCACGGTTTGCTTGTGGTTC	-0.265
TTTGCAGAGGAGGTCGCCGAAG	-1.38
TTGCAGTACTGGCTGATCTGAG	-0.301
